Values joined by “and” are separate entries in the source; they are usually repeats but may differ in a detail not shown here. Equal entries are not always repeated. Results filed as inconclusive are left out. More than one record can exist for a structure, and the calls need not agree. Active and inactive are the calls of the source. The calls were made as follows: active = hit-call score of the fitted dose curve at least 0.9, where 1 is the maximum; inconclusive = response in the unintended direction; inactive = score below 0.9.
Columns and labels:
[1] = system: zebrafish Estrogen Receptor (ESR2A), gene 317734; experiment: ATG_zfER2a_XSP1: Attagene TRANS-FACTORIAL Multi-Species (XSP1) HepG2 Assay for zebrafish Estrogen Receptor (ESR2A) (AID 2283778)
In short: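 Reporter transcripts were quantified by RT-PCR, 6-FAM labelling, HpaI digestion and capillary electrophoresis after 24 h dosing. The cells were HepG2 transiently carrying a zebrafish ER2a–Gal4 construct plus multiplexed UAS reporters; medium contained 3 nM 6-alpha-fluorotestosterone.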

[2] = target: chicken Estrogen Receptor (ESR1), ESR1 (gene 396099) (UniProt P06212); experiment: ATG_chERa_XSP1: Attagene TRANS-FACTORIAL Multi-Species (XSP1) HepG2 Assay for chicken Estrogen Receptor (ESR1) (AID 2283779)
Chain of chicken Estrogen Receptor (ESR1), ESR1 (gene 396099) (P06212 whole entry, looked up, the tested form may be a part): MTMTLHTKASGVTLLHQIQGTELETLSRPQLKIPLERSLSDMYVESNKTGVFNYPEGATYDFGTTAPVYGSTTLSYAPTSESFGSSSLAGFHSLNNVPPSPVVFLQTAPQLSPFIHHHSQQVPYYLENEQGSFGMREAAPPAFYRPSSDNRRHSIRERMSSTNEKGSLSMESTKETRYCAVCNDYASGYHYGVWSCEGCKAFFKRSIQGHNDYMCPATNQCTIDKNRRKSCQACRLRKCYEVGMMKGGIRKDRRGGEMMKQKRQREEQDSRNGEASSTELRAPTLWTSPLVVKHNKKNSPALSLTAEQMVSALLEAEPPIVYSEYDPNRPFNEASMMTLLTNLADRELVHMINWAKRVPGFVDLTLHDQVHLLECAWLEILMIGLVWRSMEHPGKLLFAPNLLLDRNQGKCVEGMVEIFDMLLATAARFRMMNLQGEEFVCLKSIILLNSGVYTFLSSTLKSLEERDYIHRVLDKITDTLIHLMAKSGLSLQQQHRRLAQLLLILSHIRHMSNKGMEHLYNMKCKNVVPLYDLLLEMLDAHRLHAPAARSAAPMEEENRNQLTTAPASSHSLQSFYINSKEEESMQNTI
In short: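 Trans-activation of an exogenous chicken ERα–Gal4 chimera read as reporter transcript (RT-PCR, fluorescent labeling, capillary electrophoresis) after 24 h compound exposure of transfected HepG2; medium held 3 nM 6-alpha-fluorotestosterone. Positive-direction fit against DMSO.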

[3] = target: Estrogen receptor (Homo sapiens) (UniProt P03372); experiment: ATG_hERa_XSP1: Attagene TRANS-FACTORIAL Multi-Species (XSP1) HepG2 Assay for human Estrogen Receptor (ESR1) (AID 2283780)
Chain of Estrogen receptor (Homo sapiens) (P03372 whole entry, looked up, the tested form may be a part): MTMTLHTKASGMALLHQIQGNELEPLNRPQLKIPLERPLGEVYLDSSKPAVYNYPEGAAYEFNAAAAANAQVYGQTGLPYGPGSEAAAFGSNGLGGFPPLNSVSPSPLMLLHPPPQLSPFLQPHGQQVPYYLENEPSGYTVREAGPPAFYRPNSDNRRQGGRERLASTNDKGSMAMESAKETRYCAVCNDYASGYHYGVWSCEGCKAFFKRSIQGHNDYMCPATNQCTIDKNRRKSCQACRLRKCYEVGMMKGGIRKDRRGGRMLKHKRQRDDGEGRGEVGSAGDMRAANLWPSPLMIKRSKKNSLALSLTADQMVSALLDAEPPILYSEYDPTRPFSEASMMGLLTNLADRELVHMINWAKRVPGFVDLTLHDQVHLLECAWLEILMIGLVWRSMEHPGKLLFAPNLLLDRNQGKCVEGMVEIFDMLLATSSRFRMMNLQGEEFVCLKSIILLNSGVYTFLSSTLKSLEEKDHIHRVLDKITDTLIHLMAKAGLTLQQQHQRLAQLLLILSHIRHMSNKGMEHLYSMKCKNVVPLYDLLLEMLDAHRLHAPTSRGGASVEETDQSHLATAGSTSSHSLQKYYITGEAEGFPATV
In short: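 Reporter transcripts from multiplexed GAL4-UAS units driven by NR-Gal4 chimeras in transiently transfected HepG2 were measured by RT-PCR with capillary electrophoresis 24 h post-dose, with 3 nM 6-alpha-fluorotestosterone present; gain-of-signal relative to DMSO.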

[4] = system: turtle Estrogen Receptor (ESR1), gene 101933533; experiment: ATG_trERa_XSP1: Attagene TRANS-FACTORIAL Multi-Species (XSP1) HepG2 Assay for turtle Estrogen Receptor (ESR1) (AID 2283781)
In short: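 Transactivation measured 24 h post-dose as reporter mRNA (RT-PCR, fluorescent capillary electrophoresis) from an NR-Gal4 turtle ER construct in HepG2. Medium included 3 nM 6-alpha-fluorotestosterone; increase over DMSO fitted.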

[5] = target: Estrogen receptor beta (Homo sapiens) (UniProt Q92731); experiment: ATG_hERb_XSP1: Attagene TRANS-FACTORIAL Multi-Species (XSP1) HepG2 Assay for human Estrogen Receptor (ESR2) (AID 2283788)
Chain of Estrogen receptor beta (Homo sapiens) (Q92731 whole entry, looked up, the tested form may be a part): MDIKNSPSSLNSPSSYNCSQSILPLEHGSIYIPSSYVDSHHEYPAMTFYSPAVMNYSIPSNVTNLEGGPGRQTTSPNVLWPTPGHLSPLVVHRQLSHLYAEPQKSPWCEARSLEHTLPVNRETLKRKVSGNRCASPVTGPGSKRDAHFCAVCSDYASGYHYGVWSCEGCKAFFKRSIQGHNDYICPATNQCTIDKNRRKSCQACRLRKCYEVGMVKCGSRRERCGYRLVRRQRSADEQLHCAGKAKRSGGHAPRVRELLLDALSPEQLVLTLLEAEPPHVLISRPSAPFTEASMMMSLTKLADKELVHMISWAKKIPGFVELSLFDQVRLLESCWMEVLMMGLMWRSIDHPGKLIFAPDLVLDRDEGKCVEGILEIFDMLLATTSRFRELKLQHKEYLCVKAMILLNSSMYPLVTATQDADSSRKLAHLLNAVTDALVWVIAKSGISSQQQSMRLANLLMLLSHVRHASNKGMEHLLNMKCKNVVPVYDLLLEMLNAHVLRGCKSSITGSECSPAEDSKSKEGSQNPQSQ
In short: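 HepG2 cells transiently transfected with multiplexed GAL4-UAS reporter units carrying chimeric human ERβ-Gal4; 24 h compound exposure with 3 nM 6-alpha-fluorotestosterone present. Reporter mRNA quantified by RT-PCR, FAM labelling and capillary electrophoresis; gain-of-signal fitted versus DMSO.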

[6] = ATG_M_06_XSP1: Attagene TRANS-FACTORIAL Multi-Species (XSP1) HepG2 Assay for M06 Transcription Factor (Internal Marker) (AID 2283790)
In short: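 This background-control readout tracks M06 reporter mRNA, measured by RT-PCR and capillary electrophoresis. HepG2 cells transiently carrying the GAL4-UAS reporter panel were dosed for 24 h with 3 nM 6-alpha-fluorotestosterone added for partial AR stimulation; increases were scored relative to DMSO.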

[7] = ATG_M_61_XSP1: Attagene TRANS-FACTORIAL Multi-Species (XSP1) HepG2 Assay for M61 Transcription Factor (Internal Marker) (AID 2283797)
In short: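 Background-control readout: reporter transcripts measured by RT-PCR and capillary electrophoresis 24 h after dosing transiently transfected HepG2 multi-reporter cells, with 3 nM 6-alpha-fluorotestosterone present. Fitted in the positive direction relative to DMSO.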

[8] = target: human Thyroid hormone Receptor beta (TRb), THRB (gene 7068) (UniProt P10828); experiment: ATG_hTRb_XSP1: Attagene TRANS-FACTORIAL Multi-Species (XSP1) HepG2 Assay for human Thyroid hormone Receptor beta (TRb) (AID 2283808)
Chain of human Thyroid hormone Receptor beta (TRb), THRB (gene 7068) (P10828 whole entry, looked up, the tested form may be a part): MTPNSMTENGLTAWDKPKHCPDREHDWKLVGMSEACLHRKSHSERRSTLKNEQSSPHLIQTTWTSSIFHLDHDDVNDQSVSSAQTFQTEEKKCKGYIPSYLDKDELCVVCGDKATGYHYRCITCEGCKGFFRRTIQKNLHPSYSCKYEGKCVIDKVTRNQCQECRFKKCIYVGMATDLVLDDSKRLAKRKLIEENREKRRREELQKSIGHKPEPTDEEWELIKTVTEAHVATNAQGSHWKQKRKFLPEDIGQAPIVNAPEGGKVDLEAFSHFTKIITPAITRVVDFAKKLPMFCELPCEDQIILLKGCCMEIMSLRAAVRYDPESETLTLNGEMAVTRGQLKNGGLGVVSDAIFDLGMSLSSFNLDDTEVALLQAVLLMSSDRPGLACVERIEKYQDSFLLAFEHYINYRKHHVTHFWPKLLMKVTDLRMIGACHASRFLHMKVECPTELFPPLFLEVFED
In short: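 Readout is reporter mRNA induction measured by RT-PCR, fluorescent labelling and capillary electrophoresis, fitted upward relative to DMSO. Transiently transfected human HepG2 cells expressing NR-Gal4 chimeras were dosed for 24 h, medium containing 3 nM 6-alpha-fluorotestosterone.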

[9] = ATG_XTT_Cytotoxicity_XSP1: Cytotoxicity Assessment in the Attagene TRANS-FACTORIAL Multi-Species (XSP1) HepG2 Assay (AID 2283810)
In short: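 XTT viability readout taken at 24 hours post-dosing in HepG2 liver cells co-treated with 3 nM 6-alpha-fluorotestosterone. Signal loss relative to DMSO controls reflects cytotoxicity.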

[10] = ATG_M_06_XSP2: Attagene TRANS-FACTORIAL Multi-Species (XSP2) HepG2 Assay for M06 Transcription Factor (Internal Marker) (AID 2283811);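 also: hits are increases in signal above the DMSO baseline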
In short: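 Internal-marker reporter transcript, quantified by RT-PCR, 6-FAM labelling, HpaI digestion and capillary electrophoresis, 24 hours after dosing transfected HepG2 cells with 3 nM 6-alpha-fluorotestosterone and 1.5 nM norgestrel present; DMSO baseline.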

[11] = ACEA_ER_AUC_viability: ACEA Biosciences xCELLigence Real-Time Cell Analysis on Estrogen Receptor Agonism for Viability (AID 2283782);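 also: hit means loss of impedance signal meaning reduced cell growth or viability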
In short: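 Viability endpoint: reduced impedance area under the curve relative to DMSO, recorded by real-time electrode sensing over ~80 h of continuous exposure. Duplicate plates of T47D in hormone-depleted medium; eight concentrations, 1:4 dilutions, 100 uM maximum.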

AR (gene 367) = AR (gene 367) (UniProt P10275); experiment: ACEA_AR_agonist_80hr: ACEA Biosciences xCELLigence Real-Time Cell Analysis on Androgen Receptor Agonism for Proliferation (AID 2283783);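 also: hits increase impedance growth signal above DMSO baseline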
Chain of AR (gene 367) (P10275 whole entry, looked up): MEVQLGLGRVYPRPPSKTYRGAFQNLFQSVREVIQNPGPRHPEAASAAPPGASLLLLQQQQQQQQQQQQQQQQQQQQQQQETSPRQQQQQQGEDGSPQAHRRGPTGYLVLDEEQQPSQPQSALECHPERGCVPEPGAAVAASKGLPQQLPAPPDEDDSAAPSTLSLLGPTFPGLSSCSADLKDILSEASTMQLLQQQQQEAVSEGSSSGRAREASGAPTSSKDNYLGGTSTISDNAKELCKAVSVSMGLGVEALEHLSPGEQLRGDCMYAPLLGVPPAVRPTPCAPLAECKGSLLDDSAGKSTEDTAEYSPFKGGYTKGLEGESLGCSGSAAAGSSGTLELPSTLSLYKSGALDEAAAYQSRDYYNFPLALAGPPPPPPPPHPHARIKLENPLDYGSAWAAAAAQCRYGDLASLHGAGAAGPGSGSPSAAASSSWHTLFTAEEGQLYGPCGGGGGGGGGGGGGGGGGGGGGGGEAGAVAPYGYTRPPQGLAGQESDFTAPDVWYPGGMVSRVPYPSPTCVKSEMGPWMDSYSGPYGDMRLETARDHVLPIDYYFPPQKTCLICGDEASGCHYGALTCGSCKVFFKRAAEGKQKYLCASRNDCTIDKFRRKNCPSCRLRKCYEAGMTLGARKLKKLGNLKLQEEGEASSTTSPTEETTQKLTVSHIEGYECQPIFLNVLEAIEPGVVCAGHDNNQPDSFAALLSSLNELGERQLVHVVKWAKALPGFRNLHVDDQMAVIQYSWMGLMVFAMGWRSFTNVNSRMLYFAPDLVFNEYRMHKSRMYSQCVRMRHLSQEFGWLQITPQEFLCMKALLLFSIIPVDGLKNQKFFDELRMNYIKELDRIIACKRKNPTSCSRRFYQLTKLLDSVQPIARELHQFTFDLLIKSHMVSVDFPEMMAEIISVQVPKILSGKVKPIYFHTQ
In short: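 Eight concentrations, 1:4 serial dilution from a 100 uM final top, in biological duplicate. Impedance-based real-time growth of 22Rv1 cells after overnight baseline, recorded hourly and read at 80 hours. Controls: testosterone, MG132, assay media.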

[12] = system: turtle Estrogen Receptor (ERa), gene 101933533; experiment: ATG_trERa_XSP2: Attagene TRANS-FACTORIAL Multi-Species (XSP2) HepG2 Assay for turtle Estrogen Receptor (ERa) (AID 2283812);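 also: actives raise reporter signal above DMSO so AC50 reflects agonist activity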
In short: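 Readout is reporter mRNA quantified by RT-PCR with capillary electrophoresis after 24 h compound exposure, increase relative to DMSO. Uses transiently transfected human HepG2 liver cells carrying a chimeric turtle ERa-Gal4 receptor driving GAL4-UAS reporters.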

[13] = target: Estrogen receptor beta (Homo sapiens) (UniProt Q92731); experiment: ATG_hERb_XSP2: Attagene TRANS-FACTORIAL Multi-Species (XSP2) HepG2 Assay for human Estrogen Receptor (ERb) (AID 2283813);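 also: actives raise reporter mRNA above DMSO so AC50 reflects agonist induction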
In short: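 Transient TRANS reporter system in HepG2: after 24 h of chemical, RNA is reverse-transcribed, reporter cDNA amplified, FAM-labelled and sized by capillary electrophoresis. Induction of the human ERb-Gal4 reporter is measured relative to DMSO.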

[14] = ATG_M_19_XSP1: Attagene TRANS-FACTORIAL Multi-Species (XSP1) HepG2 Assay for M19 Transcription Factor (Internal Marker) (AID 2283798)
In short: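 Readout is reporter mRNA induction quantified via RT-PCR, 6-FAM labeling, HpaI digestion and capillary electrophoresis, fitted in the positive direction versus DMSO baseline. Transfected HepG2 cells exposed 24 h, medium including 3 nM 6-alpha-fluorotestosterone.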

[15] = ATG_M_32_XSP1: Attagene TRANS-FACTORIAL Multi-Species (XSP1) HepG2 Assay for M32 Transcription Factor (Internal Marker) (AID 2283799)
In short: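 Reporter transcripts from the M32 internal-control unit measured by RT-PCR, FAM labelling, HpaI digestion and capillary electrophoresis after 24 h compound exposure of transfected HepG2, 3 nM 6-alpha-fluorotestosterone included; DMSO baseline, positive-direction fit.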

[16] = system: zebrafish Peroxisome Proliferator-activated Receptor gamma (PPARg), gene 557037; experiment: ATG_zfPPARg_XSP1: Attagene TRANS-FACTORIAL Multi-Species (XSP1) HepG2 Assay for zebrafish Peroxisome Proliferator-activated Receptor gamma (PPARg) (AID 2283801)
In short: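 Trans-activation readout of chimeric zebrafish PPARg–GAL4 in transiently transfected human HepG2 cells, 24 h chemical exposure (medium includes 3 nM 6-alpha-fluorotestosterone). Reporter transcripts measured by RT-PCR and capillary electrophoresis, fitted as gain over DMSO.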

[17] = target: Nuclear receptor subfamily 1 group I member 2 (Mus musculus) (UniProt O54915); experiment: ATG_mPXR_XSP1: Attagene TRANS-FACTORIAL Multi-Species (XSP1) HepG2 Assay for mouse Pregnane X Receptor (PXR) (AID 2283803)
Chain of Nuclear receptor subfamily 1 group I member 2 (Mus musculus) (O54915 whole entry, looked up, the tested form may be a part): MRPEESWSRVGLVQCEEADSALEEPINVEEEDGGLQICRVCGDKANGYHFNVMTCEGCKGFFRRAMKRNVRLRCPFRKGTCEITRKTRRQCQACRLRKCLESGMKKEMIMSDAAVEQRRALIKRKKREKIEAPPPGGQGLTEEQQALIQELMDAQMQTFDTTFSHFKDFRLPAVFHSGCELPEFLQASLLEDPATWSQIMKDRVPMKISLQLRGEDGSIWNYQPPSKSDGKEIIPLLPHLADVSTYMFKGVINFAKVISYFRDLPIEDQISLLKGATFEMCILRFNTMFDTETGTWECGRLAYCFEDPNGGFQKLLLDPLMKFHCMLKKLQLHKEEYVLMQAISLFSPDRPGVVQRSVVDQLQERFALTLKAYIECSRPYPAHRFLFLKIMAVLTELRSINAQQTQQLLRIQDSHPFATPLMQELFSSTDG
In short: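 Transiently transfected HepG2 cells expressing a receptor-Gal4 chimera drive a GAL4-UAS reporter; 3 nM 6-alpha-fluorotestosterone included. Reporter mRNA read 24 h post-dose by RT-PCR and capillary electrophoresis; gain of signal relative to DMSO.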

[18] = system: turtle Thyroid Hormone Receptor, alpha (TRa), gene 101949057; experiment: ATG_trTRa_XSP1: Attagene TRANS-FACTORIAL Multi-Species (XSP1) HepG2 Assay for turtle Thyroid Hormone Receptor, alpha (TRa) (AID 2283806)
In short: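 After 24 h chemical exposure, reporter transcripts were measured by RT-PCR with fluorescent primer extension, HpaI digestion and capillary electrophoresis. Cells were transiently transfected HepG2 expressing exogenous NR-Gal4 chimeras; medium contained 3 nM 6-alpha-fluorotestosterone; fitted upward relative to DMSO.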

[19] = target: zebrafish Thyroid Hormone Receptor beta (TRb), thrb (gene 30607) (UniProt Q9PVE4); experiment: ATG_zfTRb_XSP1: Attagene TRANS-FACTORIAL Multi-Species (XSP1) HepG2 Assay for zebrafish Thyroid Hormone Receptor beta (TRb) (AID 2283809)
Chain of zebrafish Thyroid Hormone Receptor beta (TRb), thrb (gene 30607) (Q9PVE4 whole entry, looked up, the tested form may be a part): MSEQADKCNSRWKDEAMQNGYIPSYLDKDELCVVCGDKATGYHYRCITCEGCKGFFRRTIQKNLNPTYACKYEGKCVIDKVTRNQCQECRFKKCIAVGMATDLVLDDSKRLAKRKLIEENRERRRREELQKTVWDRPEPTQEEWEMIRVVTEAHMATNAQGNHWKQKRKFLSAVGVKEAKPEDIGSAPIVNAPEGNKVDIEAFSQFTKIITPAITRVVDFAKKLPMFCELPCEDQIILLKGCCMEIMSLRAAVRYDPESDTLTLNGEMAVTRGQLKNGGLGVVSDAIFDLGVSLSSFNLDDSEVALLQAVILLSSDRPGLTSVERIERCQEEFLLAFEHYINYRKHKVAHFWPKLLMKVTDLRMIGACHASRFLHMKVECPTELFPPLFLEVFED
In short: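 HepG2 cells transiently transfected with multiplexed GAL4-UAS reporter units expressing chimeric zebrafish TRb–Gal4. Dosed 24 h with 3 nM 6-alpha-fluorotestosterone present; reporter mRNA measured by RT-PCR, HpaI digestion and capillary electrophoresis; gain of signal versus DMSO.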

CN(CCOc1ccc(CC2SC(=O)NC2=O)cc1)c1ccccn1 (configuration not stated)
outcome [1]: inactive | AC50 [2]: 0.0353 µM (active) | outcome [3]: inactive | AC50 [4]: 0.0372 µM (active) | outcome [5]: inactive | outcome [6]: inactive | outcome [7]: inactive | outcome [8]: inactive | outcome [9]: inactive | outcome [10]: inactive

CC(CCO)CCCC(C)(C)O (configuration not stated)
AC50 [11]: 50.5 µM (active)

CCCC(=O)OCCC(C)CCC=C(C)C (configuration not stated)
AC50 [11]: 77.8 µM (active)

Cc1cccc(C)c1C
AC50 [11]: 26.4 µM (active)

CCCCCC(=O)OCCc1ccccc1
AC50 [11]: 78.9 µM (active)

C=CC(=O)NCOCC(C)C
outcome [11]: inactive

CCCCCCCCCCCCCOS(=O)(=O)O
AC50 [11]: 73.8 µM (active) | outcome (AR (gene 367)): inactive

CC(CC(C)(C)C)CC(C)(C)CC(C)(C)C (configuration not stated)
outcome [11]: inactive

CCCCCCCCCCCCN
AC50 [11]: 66.3 µM (active) | AC50 [12]: 44.3 µM (active)

O=C(O)c1ccc(C(=O)O)cc1
outcome [11]: inactive

O=c1cc(-c2ccccc2)oc2cc(O)cc(O)c12
AC50 (AR (gene 367)): 0.0729 µM (active) | outcome [10]: inactive | AC50 [12]: 9.68 µM (active) and 2.6 µM (active) | AC50 [13]: 42.2 µM (active) and 2.03 µM (active)

O=C(Oc1ccccc1)c1ccc(O)cc1
AC50 [12]: 30.6 µM (active) | outcome [12]: inactive | AC50 [13]: 6.15 µM (active) | outcome [13]: inactive

C=COCCOCCOCCOC=C
outcome [11]: inactive

OCC(CO)(CO)COCC(CO)(CO)CO
outcome [11]: inactive

CC(CN1c2ccccc2Sc2ccccc21)N(C)C (configuration not stated)
AC50 [11]: 17.2 µM (active)

CCCCC(CC)COC(=O)/C=C\C(=O)OCC(CC)CCCC (configuration not stated)
AC50 [11]: 27.4 µM (active)

CCC/C=C/C=O
outcome [11]: inactive

C=CCOc1nc(OCC=C)nc(OCC=C)n1
outcome [11]: inactive

C[Si](O[Si](C)(C)C)O[Si](C)(C)C
outcome [11]: inactive | outcome (AR (gene 367)): inactive

CN(C)C(=N)N=C(N)N
outcome [11]: inactive | outcome [14]: inactive | outcome [15]: inactive | outcome [16]: inactive | AC50 [17]: 64.4 µM (active) | outcome [18]: inactive | outcome [19]: inactive | outcome [9]: inactive

Cc1ccc(O)c(C(C)(C)C)c1
AC50 [11]: 26.2 µM (active)

CC(C)=CCC/C(C)=C/COC=O
outcome [11]: inactive

NCCOCCO
outcome [11]: inactive

Nc1cccc(S(=O)(=O)c2cccc(N)c2)c1
outcome [11]: inactive

NCCCN1CCOCC1
outcome [11]: inactive

CCCCCCCCCCCCCCCC(=O)O
AC50 [11]: 84.3 µM (active)

CCn1c2ccccc2c2cc(N)ccc21
outcome [11]: inactive

CCCOCC(C)O (configuration not stated)
outcome [11]: inactive | outcome (AR (gene 367)): inactive

CCC(=O)OCCC(C)CCC=C(C)C (configuration not stated)
AC50 [11]: 78.6 µM (active)

O=Nc1ccc(Nc2ccccc2)cc1
AC50 [11]: 11.1 µM (active) | outcome (AR (gene 367)): inactive

Cc1cccc(C)c1[N+](=O)[O-]
outcome [11]: inactive

CC(C)[C@@H]1CC[C@@H](C)CC1=O
outcome [11]: inactive

O=C[C@H](O)[C@H](O)[C@H](O)CO
AC50 [11]: 23.6 µM (active)

OC1C(O)C(O)C(O)C(O)C1O (configuration not stated)
outcome [11]: inactive

CCC(O)CO (configuration not stated)
AC50 [11]: 26 µM (active)

Reference: PubChem BioAssay (EPA / NIEHS)
